From PubChem BioAssay (NCI)
Where “and” joins values, the source holds several entries; their conditions need not be identical. Equal values may be shown once. This is part of a sample that, as a whole, favours compounds with a hit. Of some 83,000 tested, about 20% had one in any assay.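 Activity criterion: percent growth below 10, measured after cells in 96-well plates were exposed to a single compound concentration for 48 hours.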 Unmarked numbers belong to inactive results. Calls of active or inactive are those of the source.

What was measured:
Assay in all cases: NCI-60 one-dose screen, 48 h (100 = growth as untreated, 0 = no growth, -100 = all killed)
DU-145 prostate = test system: DU-145 prostate
K-562 leukemia = test system: K-562 leukemia
MALME-3M melanoma = test system: MALME-3M melanoma
MDA-MB-231 breast = test system: MDA-MB-231 breast
RXF 393 renal = test system: RXF 393 renal
SF-268 CNS = test system: SF-268 CNS
SF-295 CNS = test system: SF-295 CNS
SF-539 CNS = test system: SF-539 CNS
UACC-257 melanoma = test system: UACC-257 melanoma
M14 melanoma = test system: M14 melanoma

CC(=NCc1ccccc1)c1ccc(O)cc1O
growth (DU-145 prostate; 10 µM unless noted): 112%
growth (K-562 leukemia; 10 µM unless noted): 96.6%
growth (MALME-3M melanoma; 10 µM unless noted): 93.8%
growth (MDA-MB-231 breast; 10 µM unless noted): 96.9%
growth (RXF 393 renal; 10 µM unless noted): 122%
growth (SF-268 CNS; 10 µM unless noted): 101%
growth (SF-295 CNS; 10 µM unless noted): 123%
growth (SF-539 CNS; 10 µM unless noted): 97.8%
growth (UACC-257 melanoma; 10 µM unless noted): 88.1%
growth (M14 melanoma; 10 µM unless noted): 104%

O=C(NNc1ccccc1)c1ccccc1
growth (DU-145 prostate; 10 µM unless noted): 98.1% and 71.3%
growth (K-562 leukemia; 10 µM unless noted): 18% and 19.8%
growth (MALME-3M melanoma; 10 µM unless noted): 99.2%
growth (MDA-MB-231 breast; 10 µM unless noted): 70.6% and 53.6%
growth (RXF 393 renal; 10 µM unless noted): 123%
growth (SF-268 CNS; 10 µM unless noted): 78.9% and 58.7%
growth (SF-295 CNS; 10 µM unless noted): 64.5%
growth (SF-539 CNS; 10 µM unless noted): 95.1% and 96.7%
growth (UACC-257 melanoma; 10 µM unless noted): 56.8% and 81.2%
growth (M14 melanoma; 10 µM unless noted): 53.9% and 38.5%

Cc1cccc(Cc2cnc(NC(=O)CCCOc3ccc(Cl)cc3)s2)c1
growth (DU-145 prostate; 10 µM unless noted): 24.2%
growth (K-562 leukemia; 10 µM unless noted): 25.8%
growth (MALME-3M melanoma; 10 µM unless noted): 32.5%
growth (MDA-MB-231 breast; 10 µM unless noted): 42.4%
growth (RXF 393 renal; 10 µM unless noted): 4.99% (active)
growth (SF-268 CNS; 10 µM unless noted): 50.2%
growth (SF-295 CNS; 10 µM unless noted): 12.6%
growth (SF-539 CNS; 10 µM unless noted): 8.78% (active)
growth (UACC-257 melanoma; 10 µM unless noted): 23%
growth (M14 melanoma; 10 µM unless noted): -1.79% (active)

CC(=O)/C=C/c1ccc(N(C)Cc2ccc(C(C)(C)C)cc2)cc1
growth (DU-145 prostate; 10 µM): 96.6%
growth (DU-145 prostate; 100 µM): 0.731% (active)
growth (K-562 leukemia; 10 µM): 59.5%
growth (K-562 leukemia; 100 µM): -12.4% (active)
growth (MALME-3M melanoma; 10 µM): 89.3%
growth (MALME-3M melanoma; 100 µM): -88.1% (active)
growth (MDA-MB-231 breast; 10 µM): 103%
growth (MDA-MB-231 breast; 100 µM): -70.6% (active)
growth (RXF 393 renal; 10 µM): 106%
growth (RXF 393 renal; 100 µM): -90.6% (active)
growth (SF-268 CNS; 10 µM): 102%
growth (SF-268 CNS; 100 µM): -76.8% (active)
growth (SF-295 CNS; 10 µM): 88.9%
growth (SF-295 CNS; 100 µM): -30.4% (active)
growth (SF-539 CNS; 10 µM): 98.9%
growth (SF-539 CNS; 100 µM): -69% (active)
growth (UACC-257 melanoma; 10 µM): 84.6%
growth (UACC-257 melanoma; 100 µM): -76.5% (active)
growth (M14 melanoma; 10 µM): 79.5%
growth (M14 melanoma; 100 µM): -65.3% (active)

COc1ccc(C(=O)/C=C/c2ccc(OCc3ccc(Cl)cc3)cc2)cc1OC
growth (DU-145 prostate; 10 µM): 95.2%
growth (DU-145 prostate; 100 µM): 14.9%
growth (K-562 leukemia; 10 µM): 67.9%
growth (K-562 leukemia; 100 µM): 52.2%
growth (MALME-3M melanoma; 10 µM): 110%
growth (MALME-3M melanoma; 100 µM): -19.5% (active)
growth (MDA-MB-231 breast; 10 µM): 110%
growth (MDA-MB-231 breast; 100 µM): -22.5% (active)
growth (RXF 393 renal; 10 µM): 110%
growth (RXF 393 renal; 100 µM): -2.05% (active)
growth (SF-268 CNS; 10 µM): 100%
growth (SF-268 CNS; 100 µM): 14%
growth (SF-295 CNS; 10 µM): 98.4%
growth (SF-295 CNS; 100 µM): 16.2%
growth (SF-539 CNS; 10 µM): 106%
growth (SF-539 CNS; 100 µM): 32.5%
growth (UACC-257 melanoma; 10 µM): 94.3%
growth (UACC-257 melanoma; 100 µM): 35.4%
growth (M14 melanoma; 10 µM): 95.9%
growth (M14 melanoma; 100 µM): 54.4%

CCN(CC)/C([O-])=c1\cccc\c1=C1\N=C(c2ccccc2)N=C1[n+]1ccc(-c2ccccc2)cc1
growth (DU-145 prostate; 10 µM unless noted): 102%
growth (K-562 leukemia; 10 µM unless noted): 96.7%
growth (MALME-3M melanoma; 10 µM unless noted): 92.7%
growth (MDA-MB-231 breast; 10 µM unless noted): 100%
growth (RXF 393 renal; 10 µM unless noted): 104%
growth (SF-268 CNS; 10 µM unless noted): 102%
growth (SF-295 CNS; 10 µM unless noted): 100%
growth (SF-539 CNS; 10 µM unless noted): 89.1%
growth (UACC-257 melanoma; 10 µM unless noted): 92.9%
growth (M14 melanoma; 10 µM unless noted): 89.6%

CCN(Cc1ccccc1)c1ccc(/C=C2\COc3ccccc3C2=O)cc1
growth (DU-145 prostate; 10 µM): 101%
growth (DU-145 prostate; 100 µM): 47.8%
growth (K-562 leukemia; 10 µM): 78.4%
growth (K-562 leukemia; 100 µM): 6.4% (active)
growth (MALME-3M melanoma; 10 µM): 99.1%
growth (MALME-3M melanoma; 100 µM): 54.5%
growth (MDA-MB-231 breast; 10 µM): 101%
growth (MDA-MB-231 breast; 100 µM): 43%
growth (RXF 393 renal; 10 µM): 109%
growth (RXF 393 renal; 100 µM): 37.3%
growth (SF-268 CNS; 10 µM): 101%
growth (SF-268 CNS; 100 µM): 54.7%
growth (SF-295 CNS; 10 µM): 94.4%
growth (SF-295 CNS; 100 µM): 54.4%
growth (SF-539 CNS; 10 µM): 97.3%
growth (SF-539 CNS; 100 µM): 61.1%
growth (UACC-257 melanoma; 10 µM): 92.6%
growth (UACC-257 melanoma; 100 µM): 42.8%
growth (M14 melanoma; 10 µM): 97.4%
growth (M14 melanoma; 100 µM): 28.9%

COc1cc(/C=C2/C=C(c3ccc(C(C)(C)C)cc3)N(CCc3ccc(S(N)(=O)=O)cc3)C2=O)cc(OC)c1OC
growth (DU-145 prostate; 10 µM unless noted): 77.1%
growth (K-562 leukemia; 10 µM unless noted): 24.5%
growth (MALME-3M melanoma; 10 µM unless noted): 68.4%
growth (MDA-MB-231 breast; 10 µM unless noted): 60.1%
growth (RXF 393 renal; 10 µM unless noted): 12.4%
growth (SF-268 CNS; 10 µM unless noted): 58.2%
growth (SF-295 CNS; 10 µM unless noted): 49.4%
growth (SF-539 CNS; 10 µM unless noted): 59%
growth (UACC-257 melanoma; 10 µM unless noted): 62.2%
growth (M14 melanoma; 10 µM unless noted): 36.5%

Cc1nnc(NS(=O)(=O)c2ccc(N=Nc3ccc(N)nc3N)cc2)s1
growth (DU-145 prostate; 10 µM unless noted): 118% and 105%
growth (K-562 leukemia; 10 µM unless noted): 105%
growth (MALME-3M melanoma; 10 µM unless noted): 110%
growth (MDA-MB-231 breast; 10 µM unless noted): 95.7% and 112%
growth (RXF 393 renal; 10 µM unless noted): 134% and 136%
growth (SF-268 CNS; 10 µM unless noted): 115% and 106%
growth (SF-295 CNS; 10 µM unless noted): 127% and 102%
growth (SF-539 CNS; 10 µM unless noted): 110% and 103%
growth (UACC-257 melanoma; 10 µM unless noted): 105% and 117%
growth (M14 melanoma; 10 µM unless noted): 101% and 108%

OCCN1CCN(c2cc(-c3cccc(OC(F)(F)F)c3)nc3ccc(N4CCCC4)cc23)CC1
growth (DU-145 prostate; 10 µM unless noted): 58%
growth (K-562 leukemia; 10 µM unless noted): -10.2% (active)
growth (MALME-3M melanoma; 10 µM unless noted): 34.6%
growth (MDA-MB-231 breast; 10 µM unless noted): 58.2%
growth (RXF 393 renal; 10 µM unless noted): 51%
growth (SF-268 CNS; 10 µM unless noted): 66.6%
growth (SF-295 CNS; 10 µM unless noted): 72.5%
growth (SF-539 CNS; 10 µM unless noted): 66.4%
growth (UACC-257 melanoma; 10 µM unless noted): 65.2%
growth (M14 melanoma; 10 µM unless noted): 27.5%
